This is part of a sample that, as a whole, favours compounds with a hit. Of some 79,000 tested, about 15% had one in any assay. Calls of active or inactive are those of the source. No stated cut-off is given here; in the data, active means growth inhibition above about 70%; inactive means the rest.
Columns and labels:
[1] = NCI Yeast Anticancer Drug Screen. Data for the mec2-1 strain (AID 157); conditions: S. cerevisiae mec2-1 strain, active compounds read high
In short: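 Using mec2-1 yeast: add compound, measure growth, express inhibition versus vehicle-treated cultures.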

[2] = NCI Yeast Anticancer Drug Screen. Data for the rad14 strain (AID 159);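 further: 0% = growth of vehicle-treated control cultures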; conditions: S. cerevisiae rad14 strain growth inhibition, active compounds read high
In short: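 Screen for anticancer potential: a yeast strain altered in DNA damage repair is grown with compound, and reduced growth is quantified against vehicle controls.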

[3] = NCI Yeast Anticancer Drug Screen. Data for the sgs1 mgt1 strain (AID 161);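 further: 0% = growth of cultures given vehicle only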; conditions: S. cerevisiae sgs1 mgt1 strain, active compounds read high
In short: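 This yeast growth screen uses a strain with defined DNA-repair lesions; compound-treated growth is compared with vehicle-treated growth.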

[4] = NCI Yeast Anticancer Drug Screen. Data for the bub3 strain (AID 167); conditions: S. cerevisiae bub3 mutant strain, active compounds read high
In short: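 Screening used yeast with an engineered genetic alteration affecting cell cycle control. Compound-exposed cultures were compared with vehicle cultures, and reduced growth was taken as inhibition.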

[5] = NCI Yeast Anticancer Drug Screen. Data for the wt2 strain (AID 169);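 further: 0% = growth of vehicle-treated yeast cultures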; conditions: S. cerevisiae wt2 strain growth inhibition, active compounds read high
In short: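 Treated yeast vs. vehicle-treated yeast: growth inhibition determined.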

[6] = NCI Yeast Anticancer Drug Screen. Data for the mlh1 strain (AID 171);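 further: 0% = growth of vehicle-treated control cultures of the same strain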; conditions: S. cerevisiae mlh1 strain growth inhibition, active compounds read high
In short: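 A yeast strain with a defined genetic lesion serves as the test organism. Cultures receive compound or vehicle, and growth is measured.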

[7] = NCI Yeast Anticancer Drug Screen. Data for the sgs1 strain (AID 173);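 further: 0% = growth of vehicle-only control cultures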; conditions: S. cerevisiae sgs1 mutant, active compounds read high
In short: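 A genetically defined yeast mutant is incubated with the test compound, and its growth is compared to that of the same strain given vehicle.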

[8] = NCI Yeast Anticancer Drug Screen. Data for the mlh1 rad18 strain (AID 175); conditions: S. cerevisiae mlh1 rad18 strain growth inhibition, active compounds read high
In short: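 Steps: expose repair-defective yeast to compound; measure growth; express inhibition against vehicle-treated controls.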

[9] = NCI Yeast Anticancer Drug Screen. Data for the rad18 strain (AID 177); conditions: S. cerevisiae rad18 mutant growth inhibition, active compounds read high
In short: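 Measured value is growth inhibition of a yeast strain bearing a DNA repair alteration, referenced to vehicle-treated cells.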

[10] = NCI Yeast Anticancer Drug Screen. Data for the rad52 strain (AID 147);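 further: 0% = growth of vehicle-treated control cultures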; conditions: S. cerevisiae rad52 mutant growth inhibition, active compounds read high
In short: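 Here a repair-compromised yeast strain receives each compound; its growth is then quantified and normalised to vehicle-only controls.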

[11] = NCI Yeast Anticancer Drug Screen. Data for the wt1 strain (AID 149);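 further: 0% = growth of vehicle-treated wt1 cultures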; conditions: S. cerevisiae wt1 strain (SPY 50644) growth inhibition, active compounds read high
In short: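 Using yeast strain wt1, compound-induced growth inhibition was determined against vehicle-treated cultures.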

[12] = NCI Yeast Anticancer Drug Screen. Data for the rad50EPP+ strain (AID 151);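 further: 0% = growth of vehicle-treated control cultures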; conditions: S. cerevisiae rad50 mutant strain, active compounds read high
In short: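 Read-out is yeast growth inhibition relative to vehicle; cells used were the rad50EPP+ strain.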

[13] = NCI Yeast Anticancer Drug Screen. Data for the mgt1 strain (AID 153); conditions: S. cerevisiae mgt1 mutant growth inhibition, active compounds read high
In short: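 Measured: inhibition of mgt1 yeast growth by compound, normalized to vehicle-treated cultures.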

[14] = NCI Yeast Anticancer Drug Screen. Data for the rad50 strain (AID 155);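 further: 0% = growth of vehicle-only cultures of the same strain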; conditions: S. cerevisiae rad50 strain growth inhibition, active compounds read high
In short: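 Relative growth inhibition (compound vs vehicle) was measured in yeast with a defined repair-gene alteration.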

[15] = NCI Yeast Anticancer Drug Screen. Data for the CLN2oe strain (AID 163);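 further: 0% = growth of vehicle-only control cultures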; conditions: S. cerevisiae CLN2oe strain, active compounds read high
In short: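 Whole-cell yeast growth assay. A strain engineered for altered cell-cycle control received compound, and inhibition relative to vehicle-treated cultures was recorded.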

[16] = NCI Yeast Anticancer Drug Screen. Data for the cln2 rad14 strain (AID 165);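 further: 0% = growth equal to vehicle treated cultures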; conditions: S. cerevisiae cln2 rad14 strain, active compounds read high
In short: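 Yeast strain cln2 rad14, bearing defects in cell cycle control and DNA repair, serves as the test system; values reflect growth inhibition compared with vehicle.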

[17] = at 5.0 µM (retest, dose inferred, filed as 0.5)
[18] = at 50.0 µM (retest, dose inferred, filed as 5.0)

Measured: growth inhibition

CC12CCC(CC(=O)/C1=C(/Br)I)C2(C)C (stereo not drawn)
inactive: [1]; at 100.0 µM -3% | [2]; at 1.2 µM 1% | [2]; at 3.7 µM 1% | [2]; at 11.0 µM 2% | [2]; at 33.0 µM 3% | [2]; at 100.0 µM 2% | [3]; [17] -9% | [4]; at 1.2 µM 5% | [4]; at 3.7 µM 11% | [4]; [17] -11% | [4]; at 11.0 µM 18% | [4]; at 33.0 µM 24% | [4]; at 100.0 µM 10% | [5]; at 1.2 µM -2% | [5]; at 3.7 µM -1% | [5]; at 11.0 µM 1% | [5]; at 33.0 µM 3% | [5]; at 100.0 µM 0% | [6]; at 1.2 µM 2% | [6]; at 3.7 µM -3% | [6]; at 11.0 µM 3% | [6]; at 33.0 µM 3% | [6]; at 100.0 µM -1% | [7]; at 1.2 µM -2% | [7]; at 3.7 µM -1% | [7]; at 11.0 µM 1% | [7]; at 33.0 µM 21% | [7]; at 100.0 µM 1% | [8]; [17] -18% | [9]; at 1.2 µM 3% | [9]; at 3.7 µM 10% | [9]; at 11.0 µM 31% | [9]; at 33.0 µM 39% | [9]; at 100.0 µM -1%
active: [3]; [18] 93% | [3]; at 50.0 µM 84.3% | [4]; [18] 94% | [4]; at 50.0 µM 78.3% | [8]; [18] 96% | [8]; at 50.0 µM 83.2%

COc1ccc2cc3c4cc5c(cc4cc[n+]3cc2c1OC)OCO5
inactive: [10]; at 1.2 µM 22% | [10]; at 3.7 µM 48% | [11]; at 1.2 µM 8% | [11]; at 3.7 µM 29% | [11]; at 11.0 µM 50% | [12]; at 1.2 µM 0% | [12]; at 3.7 µM 20% | [12]; at 11.0 µM 60% | [13]; at 1.2 µM 15% | [13]; at 3.7 µM 39% | [13]; at 11.0 µM 62% | [14]; at 1.2 µM 33% | [1]; at 1.2 µM 9% | [1]; at 3.7 µM 32% | [1]; [17] 57% | [1]; at 11.0 µM 55% | [3]; [17] 68% | [15]; at 1.2 µM 13% | [15]; at 3.7 µM 29% | [15]; at 11.0 µM 49% | [16]; [17] 55% | [4]; at 1.2 µM 6% | [4]; at 3.7 µM 19% | [4]; [17] 43% | [4]; at 11.0 µM 46% | [5]; at 1.2 µM 38% | [5]; at 3.7 µM 32% | [5]; at 11.0 µM 62% | [6]; at 1.2 µM 12% | [6]; at 3.7 µM 31% | [6]; at 11.0 µM 53% | [7]; at 1.2 µM 24% | [7]; at 3.7 µM 28% | [9]; at 1.2 µM 8% | [9]; at 3.7 µM 28% | [9]; at 11.0 µM 53%
active: [10]; at 11.0 µM 75% | [10]; at 33.0 µM 94% | [10]; at 100.0 µM 97% | [11]; at 33.0 µM 84% | [11]; at 100.0 µM 95% | [12]; at 33.0 µM 77% | [12]; at 100.0 µM 88% | [13]; at 33.0 µM 89% | [13]; at 100.0 µM 97% | [14]; at 3.7 µM 70% | [14]; [17] 76% | [14]; at 11.0 µM 88% | [14]; at 33.0 µM 94% | [14]; [18] 96% | [14]; at 50.0 µM 97.1% | [14]; at 100.0 µM 97% | [1]; at 33.0 µM 89% | [1]; [18] 97% | [1]; at 50.0 µM 92.2% | [1]; at 100.0 µM 97% | [3]; [18] 97% | [3]; at 50.0 µM 93.3% | [15]; at 33.0 µM 79% | [15]; at 100.0 µM 97% | [16]; [18] 94% | [16]; at 50.0 µM 89.2% | [4]; at 33.0 µM 88% | [4]; [18] 96% | [4]; at 50.0 µM 97.6% | [4]; at 100.0 µM 98% | [5]; at 33.0 µM 87% | [5]; at 100.0 µM 97% | [6]; at 33.0 µM 87% | [6]; at 100.0 µM 97% | [7]; at 11.0 µM 83% | [7]; at 33.0 µM 96% | [7]; at 100.0 µM 98% | [9]; at 33.0 µM 89% | [9]; at 100.0 µM 97%

CCOC(=O)/C(=C\c1ccc(F)cc1)C(C)=O
active: [10]; at 33.0 µM 94% | [10]; at 100.0 µM 98% | [11]; at 33.0 µM 93% | [11]; at 100.0 µM 98% | [12]; at 33.0 µM 93% | [12]; at 100.0 µM 98% | [14]; at 11.0 µM 72% | [14]; at 33.0 µM 95% | [14]; [18] 97% | [14]; at 50.0 µM 91.8% | [14]; at 100.0 µM 97% | [1]; at 11.0 µM 74% | [1]; at 33.0 µM 95% | [1]; [18] 98% | [1]; at 50.0 µM 93.8% | [1]; at 100.0 µM 97% | [2]; at 33.0 µM 95% | [2]; at 100.0 µM 97% | [3]; [18] 97% | [3]; at 50.0 µM 93% | [15]; at 33.0 µM 96% | [15]; at 100.0 µM 98% | [16]; [18] 93% | [16]; at 50.0 µM 89% | [4]; at 11.0 µM 91% | [4]; at 33.0 µM 97% | [4]; [18] 97% | [4]; at 50.0 µM 92.1% | [4]; at 100.0 µM 98% | [5]; at 33.0 µM 95% | [5]; at 100.0 µM 98% | [6]; at 11.0 µM 88% | [6]; at 33.0 µM 97% | [6]; at 100.0 µM 97% | [7]; at 11.0 µM 72% | [7]; at 33.0 µM 97% | [7]; at 100.0 µM 98% | [8]; [18] 97% | [8]; at 50.0 µM 91.9% | [9]; at 11.0 µM 77% | [9]; at 33.0 µM 94% | [9]; at 100.0 µM 97%
inactive: [10]; at 1.2 µM -43% | [10]; at 3.7 µM -17% | [10]; at 11.0 µM 57% | [11]; at 1.2 µM -17% | [11]; at 3.7 µM 4% | [11]; at 11.0 µM 48% | [12]; at 1.2 µM 8% | [12]; at 3.7 µM 30% | [12]; at 11.0 µM 68% | [14]; at 1.2 µM -7% | [14]; at 3.7 µM 19% | [14]; [17] 30% | [1]; at 1.2 µM -43% | [1]; at 3.7 µM -3% | [1]; [17] 0% | [2]; at 1.2 µM -11% | [2]; at 3.7 µM -4% | [2]; at 11.0 µM 61% | [3]; [17] 21% | [15]; at 1.2 µM 6% | [15]; at 3.7 µM 4% | [15]; at 11.0 µM 67% | [16]; [17] 9% | [4]; at 1.2 µM 9% | [4]; at 3.7 µM 37% | [4]; [17] 48% | [5]; at 1.2 µM -35% | [5]; at 3.7 µM -17% | [5]; at 11.0 µM 62% | [6]; at 1.2 µM 2% | [6]; at 3.7 µM 42% | [7]; at 1.2 µM -2% | [7]; at 3.7 µM 22% | [8]; [17] 6% | [9]; at 1.2 µM -34% | [9]; at 3.7 µM 14%

— PubChem BioAssay (NCI)
